Data as given in PubChem BioAssay AID1159580 (chemical genetic matrix, 2015).
Hit rate of the full screen: of about 5,500 compounds, about 2,000 (36%) were called active. Roughly 18% stayed inconclusive and do not appear here. Cut-off read from the data, not from the text of the source: active = normalized growth mostly below about 0.91 (no sharp cut-off); inconclusive = no clear call, values can overlap the other calls; inactive = mostly above about 0.92. The list shows a part of the results.

Assay: chemical genetic growth profiling, strain panel (AID 1159580);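 note: tested at 20 µM; growth read once vehicle control cultures reached saturation at 30 °C; 1 = growth at the plate median or of vehicle wells; lower values mean less growth of the strain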
Conditions: S. cerevisiae deletion strains, growth OD
[1] = locus YAL013W, strain DEP1, active compounds read low
[2] = locus YAL040C, strain CLN3, active compounds read low
[3] = locus YCL061C, strain MRC1 (second series), active compounds read low
[4] = locus YDR363W, strain ESC2, active compounds read low
[5] = locus YER002W, strain NOP16, active compounds read low
[6] = locus YNL175C, strain NOP13, active compounds read low
[7] = locus YNL197C, strain WHI3, active compounds read low
[8] = locus YNL224C, strain SQS1, active compounds read low
[9] = locus YOR083W, strain WHI5 (second series), active compounds read low

Measured: normalized growth

Nc1nc2[nH]c(=O)cnc2c(=O)[nH]1
inactive: [1] 0.996 | [2] 1.06 | [3] 0.994 | [4] 0.985 | [5] 0.949 | locus YGR229C, strain SMI1, active compounds read low 1.01 | locus YMR263W, strain SAP30, active compounds read low 0.99 | [6] 0.983 | [7] 0.977 | [8] 0.987 | locus YNL322C, strain KRE1, active compounds read low 1.01 | [9] 0.988

CCCCCCCCCCCCCCC[C@H](O)[C@H](N)CO
active: locus YNL128W, strain TEP1, active compounds read low 0.222 | [6] 0.643 | [7] 1.12 [resistant] | [9] 0.811
inactive: [1] 0.976 | [2] 1.05 | [3] 0.987 | [4] 0.99 | [5] 1.03 | locus YGR078C, strain PAC10, active compounds read low 1.01 | locus YMR307W, strain GAS1, active compounds read low 1.01 | [8] 0.928 | locus YPL055C, strain LGE1, active compounds read low 1.02 | locus YPL241C, strain CIN2, active compounds read low 0.998
